Results from PubChem BioAssay (Tox21).
Results filed as inconclusive are left out. Active and inactive are the calls of the source. Unless noted, calls come from the whole dose curve; as a rule, active = well fitted curve in the direction sought with a large enough effect in the repeat runs; inconclusive = weak or mixed curves; inactive = no such curve, though single readings can be large; an effect the other way counts as inactive or inconclusive. Positions of bridges follow the written chain, without caps; N, C: chain ends. Non-standard residues stand in square brackets, D forms with d. Residues, ends and D or L forms follow the SMILES beside them. hArg = N=C(N)NCCCC[C@H](N)C(=O)O; Mpa = O=C(O)CCS

What was measured:
[1] = qHTS RealTime-Glo MT Cell Viability Assay in HEK293 cells - 24 hour (AID 1224886); note: top concentration of the series differs between compounds; nearly all actives have a fitted effect of over 50% in size
How it was run: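 HEK293 cells were seeded at 600 cells/well together with NanoLuc luciferase and cell-permeant prosubstrate, preincubated 5 h at 37 C/5% CO2, then given compound in DMSO by pintool. Luminescence from viable-cell prosubstrate reduction was read repeatedly over 40 h.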

[2] = qHTS RealTime-Glo MT Cell Viability Assay in HEK293 cells - 8 hour (AID 1224887); note: top concentration of the series differs between compounds; nearly all actives have a fitted effect of over 50% in size
How it was run: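 Kinetic, non-lysing viability readout. Seed HEK293 (600/well) with reagent, incubate 5 h at 37 C/5% CO2, pin 23 nL compound in DMSO, incubate at 37 C, read luminescence at 0, 8, 16, 24, 32, 40 h.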

[3] = A CellTox Green Cytotoxicity Assay to monitor cytotoxicity in HEK293 cells - 16 hour (AID 1224888); note: nearly all actives have a fitted effect of over 35% in size
How it was run: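 Real-time, in one plate: 600 HEK293 cells/well with dead-cell DNA dye, pinned compound after 5 h, 37 C incubation over 40 h; viable cells give no appreciable fluorescence.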

[4] = qHTS RealTime-Glo MT Cell Viability Assay in HepG2 cells - 0 hour (AID 1224889); note: nearly all actives have a fitted effect of over 50% in size
How it was run: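 HepG2 cells were seeded at 600 cells/well together with NanoLuc luciferase and a cell-permeant prosubstrate, preincubated 5 h at 37 C/5% CO2, then pin-dosed with compounds in DMSO. Nonlytic luminescence from viable cells was read at each time point.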

[5] = A CellTox Green Cytotoxicity Assay to monitor cytotoxicity in HepG2 cells - 8 hour (AID 1224890); note: nearly all actives have a fitted effect of over 45% in size
How it was run: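 Cytotoxicity was tracked as dead-cell DNA fluorescence in HepG2 cells treated with test compounds at 37 C; each time-point value comes from one kinetic series spanning 0, 8, 16, 24, 32 and 40 h.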

[6] = qHTS assay to identify small molecule antagonists of the estrogen receptor alpha (ER-alpha) signaling pathway using the BG1 cell line in the presence of 0.1 nM 17-beta-estradiol - cell viability counter screen (AID 1259241); note: nearly all actives have a fitted effect of over 40% in size
How it was run: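 Estradiol-stimulated (0.1 nM) VM7Luc4E2 cells exposed to compounds 22 hr; viability measured by fluorescence of cleaved CellTiter-Fluor substrate after 30 min.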

[7] = qHTS assay to identify small molecule antagonists of the androgen receptor (AR) signaling pathway using the MDA cell line in the presence of 0.5 nM R1881 - cell viability counter screen (AID 1259242); note: nearly all actives have a fitted effect of over 45% in size
How it was run: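 Cells seeded at 3,000/well and allowed 5 hr at 37C, 0% CO2 before compound transfer and R1881 (0.5 nM final) addition; 16 hr later, live-cell protease fluorescence indicated cytotoxicity.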

[8] = target: Androgen receptor (Homo sapiens) (UniProt P10275); experiment: qHTS assay to identify small molecule antagonists of the androgen receptor (AR) signaling pathway using the MDA cell line in the presence of 0.5 nM R1881 (AID 1259243); note: nearly all actives have a fitted effect of over 50% in size
How it was run: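 Luminescence from an AR/GR-responsive MMTV-luciferase construct in MDA-kb2 breast carcinoma cells, read 30 min after ONE-Glo, following 16 hr co-treatment with compounds and 0.5 nM R1881.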

[9] = target: Estrogen receptor (Homo sapiens) (UniProt P03372); experiment: qHTS assay to identify small molecule antagonists of the estrogen receptor alpha (ER-alpha) signaling pathway using the BG1 cell line in the presence of 0.1 nM 17-beta-estradiol (AID 1259244); note: nearly all actives have a fitted effect of over 50% in size
How it was run: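 Luciferase signal from VM7Luc4E2 ERE-reporter cells, co-dosed with test compound and 0.1 nM final 17beta-estradiol for 22 h, read with ONE-Glo.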

[10] = qHTS assay to identify small molecule HDAC inhibitors (AID 1259364);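 note: wild-type HCT-116 cells with endogenous class I/II HDAC activity; top concentration of the series differs between compounds; nearly all actives have a fitted effect of over 45% in size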
How it was run: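 HCT-116 wt cells, 1,500/well, overnight attach. Compounds (DMSO) 2 h, 37 °C. HDAC-Glo I/II, 30 min RT. Luminescence.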

[11] = qHTS assay to identify small molecule agonists of the sonic hedgehog signaling (Shh) pathway - cell viability counter screen (AID 1259366); note: nearly all actives have a fitted effect of over 50% in size
How it was run: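 Same-well cytotoxicity read. Gli1-Luc reporter 3T3 cells; compounds 24hr, 37C/5% CO2; CellTiter-Fluor fluorescence.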

[12] = qHTS assay to identify small molecule antagonists of the sonic hedgehog signaling (Shh) pathway - cell viability counter screen (AID 1259367); note: nearly all actives have a fitted effect of over 55% in size
How it was run: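 CellTiter-Fluor signal in conditioned medium-stimulated 3T3 Gli1-Luc cells, 23 hr compound exposure, 37C.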

[13] = qHTS assay to identify small molecule agonists of the sonic hedgehog signaling (Shh) pathway (AID 1259368; calls by dose curve;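 note: NIH/3T3-derived 3T3Gli1-Luc cells carrying a stable Gli1-driven firefly luciferase reporter; series mostly up to about 92 µM; nearly all actives have a fitted effect of over 15% in size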)
How it was run: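 Following a 24 hr incubation with DMSO-dissolved compounds at 37 C, 5% CO2, Gli1-Luc NIH/3T3-derived cells received luciferase reagent for 30 min at room temperature prior to luminescence measurement.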

[14] = qHTS assay to identify small molecule antagonists of the sonic hedgehog signaling (Shh) pathway (AID 1259369; calls by dose curve; note: nearly all actives have a fitted effect of over 45% in size)
How it was run: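 Read-out is luminescence from a firefly luciferase gene controlled by the Gli1 response element, in 3T3Gli1-Luc cells pre-incubated 4hr then exposed to compounds and conditioned medium for 24hr.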

[15] = qHTS assay to identify small molecule agonists of the androgen receptor (AR) signaling pathway in the presence of an antagonist - cell viability counter screen (AID 1259379);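 note: MDA-kb2 human breast cancer cells carrying an MMTV luciferase reporter; series mostly up to about 92 µM; nearly all actives have a fitted effect of over 25% in size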
How it was run: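 Each compound was tested at 15 concentrations on MDA-kb2 cells in the presence of 3.0uM nilutamide. Viability was measured by CellTiter-Fluor fluorescence after a 16 hr incubation at 37C in a CO2-free atmosphere.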

[16] = qHTS assay to identify small molecule agonists of the estrogen receptor beta (ER-beta) signaling pathway - cell viability counter screen (AID 1259380); note: nearly all actives have a fitted effect of over 30% in size
How it was run: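 Compounds dissolved in DMSO were pin-transferred onto ER-beta-UAS-bla HEK293T cells that had settled 6 hr, and exposure ran 16 hr at 37C. Following the reporter read, CellTiter-Glo luminescence after 30 min at room temperature indicated cytotoxicity.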

[17] = qHTS assay to identify small molecule phospholipidosis (PLD) inducers (AID 1259344; active = well fitted curve in the direction sought with a large enough effect; an effect the other way counts as inactive or inconclusive)
How it was run: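 Accumulated phospholipid, stained red by LipidTOX during 24 h compound treatment of HepG2 cells at 37 C, is quantified from images as pit number and intensity, normalised per cell using Hoechst-stained nuclei.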

[18] = qHTS assay to identify small molecule HDAC inhibitors - cell viability counter screen (AID 1259365)
How it was run: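 After overnight seeding at 1,500 cells per well, wild-type HCT-116 cultures took up compounds in DMSO for 2hr at 37 C. Viable cell content came from luminescence with CellTiter-Glo.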

[19] = target: Estrogen receptor beta (Homo sapiens) (UniProt Q92731); experiment: qHTS assay to identify small molecule agonists of the estrogen receptor beta (ER-beta) signaling pathway (AID 1259377; active = well fitted activation curve with a large enough effect in the signal ratio in the repeat runs, not every such curve was filed as active; the % refers to the signal ratio)
How it was run: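 Read-out: beta-lactamase FRET fluorescence. Cell line: ER-beta-UAS-bla HEK293T in 2% charcoal-stripped FBS. Exposure: 16 hr at 37C. Substrate step: 2 h at room temperature.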

[20] = target: Estrogen receptor beta (Homo sapiens) (UniProt Q92731); experiment: qHTS assay to identify small molecule antagonists of the estrogen receptor beta (ER-beta) signaling pathway (AID 1259378; active = well fitted inhibition curve with a large enough effect in the signal ratio in the repeat runs, not every such curve was filed as active; the % refers to the signal ratio)
How it was run: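 Antagonist mode: compounds added to beta-lactamase reporter HEK293T ER-beta-UAS cells stimulated with E2 (1nM final), 16 hr at 37C. LiveBLAzer B/G FRET substrate, 2 hours room temperature, fluorescence read-out.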
% is set by controls: 0 for no effect and ±100 for the full control effect.

Estrogen receptor (Homo sapiens), sequence (P03372 whole entry, looked up): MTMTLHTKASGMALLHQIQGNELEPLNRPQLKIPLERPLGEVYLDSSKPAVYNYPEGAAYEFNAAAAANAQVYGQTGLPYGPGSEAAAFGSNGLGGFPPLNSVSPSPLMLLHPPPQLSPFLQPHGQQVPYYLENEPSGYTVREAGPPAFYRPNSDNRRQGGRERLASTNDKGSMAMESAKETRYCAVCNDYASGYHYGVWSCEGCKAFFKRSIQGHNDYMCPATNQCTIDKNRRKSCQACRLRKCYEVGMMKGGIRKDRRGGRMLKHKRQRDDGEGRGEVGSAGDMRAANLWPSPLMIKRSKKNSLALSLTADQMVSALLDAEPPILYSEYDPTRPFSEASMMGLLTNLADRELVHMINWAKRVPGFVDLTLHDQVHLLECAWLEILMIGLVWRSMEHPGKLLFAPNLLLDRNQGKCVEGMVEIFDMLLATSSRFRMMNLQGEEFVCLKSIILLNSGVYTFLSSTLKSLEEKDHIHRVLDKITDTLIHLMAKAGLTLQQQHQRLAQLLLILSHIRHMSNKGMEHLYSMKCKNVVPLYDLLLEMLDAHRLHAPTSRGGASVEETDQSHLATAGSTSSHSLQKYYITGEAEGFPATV
Androgen receptor (Homo sapiens), sequence (P10275 whole entry, looked up): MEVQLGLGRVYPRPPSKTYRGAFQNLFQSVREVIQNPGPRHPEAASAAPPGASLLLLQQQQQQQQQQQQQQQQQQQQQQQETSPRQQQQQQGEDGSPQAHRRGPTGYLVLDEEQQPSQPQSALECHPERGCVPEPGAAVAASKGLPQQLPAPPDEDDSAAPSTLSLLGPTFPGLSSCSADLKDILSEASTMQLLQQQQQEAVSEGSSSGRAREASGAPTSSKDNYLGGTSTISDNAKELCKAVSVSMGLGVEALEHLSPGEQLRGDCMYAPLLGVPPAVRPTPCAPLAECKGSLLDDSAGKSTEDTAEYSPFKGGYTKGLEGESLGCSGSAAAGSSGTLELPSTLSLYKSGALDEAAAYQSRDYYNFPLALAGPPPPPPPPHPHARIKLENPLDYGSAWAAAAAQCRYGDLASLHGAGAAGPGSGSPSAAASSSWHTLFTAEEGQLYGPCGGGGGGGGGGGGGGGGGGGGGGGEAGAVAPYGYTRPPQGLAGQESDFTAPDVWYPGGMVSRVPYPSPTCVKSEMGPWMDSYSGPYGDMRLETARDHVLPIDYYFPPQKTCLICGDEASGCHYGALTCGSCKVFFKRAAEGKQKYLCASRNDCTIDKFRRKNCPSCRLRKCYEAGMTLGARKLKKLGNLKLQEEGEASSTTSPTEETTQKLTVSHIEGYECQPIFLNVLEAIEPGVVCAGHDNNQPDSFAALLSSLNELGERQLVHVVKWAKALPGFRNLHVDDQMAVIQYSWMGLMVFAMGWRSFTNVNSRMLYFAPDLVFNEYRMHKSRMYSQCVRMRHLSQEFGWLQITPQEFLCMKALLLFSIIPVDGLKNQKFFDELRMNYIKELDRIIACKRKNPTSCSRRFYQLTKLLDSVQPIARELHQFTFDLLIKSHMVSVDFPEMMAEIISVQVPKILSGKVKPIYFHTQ
Estrogen receptor beta (Homo sapiens), sequence (Q92731 whole entry, looked up): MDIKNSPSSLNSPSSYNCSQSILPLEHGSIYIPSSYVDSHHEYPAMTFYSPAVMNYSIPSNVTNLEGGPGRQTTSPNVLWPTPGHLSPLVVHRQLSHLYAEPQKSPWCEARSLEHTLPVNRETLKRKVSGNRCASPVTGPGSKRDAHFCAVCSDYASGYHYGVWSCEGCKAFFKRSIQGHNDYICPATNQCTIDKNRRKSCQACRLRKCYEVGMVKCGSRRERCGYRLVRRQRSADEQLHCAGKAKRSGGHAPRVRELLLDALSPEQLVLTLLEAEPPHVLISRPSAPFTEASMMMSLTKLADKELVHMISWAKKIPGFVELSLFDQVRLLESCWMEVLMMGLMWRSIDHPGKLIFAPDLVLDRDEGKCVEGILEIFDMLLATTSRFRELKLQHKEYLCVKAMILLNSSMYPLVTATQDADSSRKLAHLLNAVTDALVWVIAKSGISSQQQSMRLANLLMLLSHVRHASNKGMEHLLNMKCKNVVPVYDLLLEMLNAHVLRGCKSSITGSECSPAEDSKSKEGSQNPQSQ

CC(C)COC(=O)c1ccccc1
inactive: Potency [1] | Potency [2] | Potency [3] | Potency [4] | Potency [5] | outcome [6] | outcome [7] | Potency [8] | outcome [9] | Potency [10] | outcome [11] | outcome [12] | outcome [13] | Potency [14] | outcome [15] | outcome [16]

CC(C)OC(=O)OCOP(=O)(CO[C@H](C)Cn1cnc2c(N)ncnc21)OCOC(=O)OC(C)C
inactive: Potency [1] | Potency [2] | Potency [3] | Potency [4] | Potency [5] | outcome [6] | outcome [7] | outcome [9] | outcome [17] | Potency [10] | outcome [18] | outcome [11] | outcome [12] | outcome [13] | Potency [14] | Potency [19] | Potency [20] | outcome [15] | outcome [16]

C/C=C(\C)C(C)=O
inactive: Potency [1] | Potency [2] | Potency [3] | Potency [4] | Potency [5] | outcome [6] | outcome [7] | Potency [8] | outcome [9] | Potency [10] | outcome [18] | outcome [11] | outcome [13] | Potency [14] | outcome [15] | outcome [16]

OC[C@H]1O[C@@H](O[C@@H]2[C@@H](CO)O[C@](O)(CO)[C@H]2O)[C@H](O)[C@@H](O)[C@H]1O
inactive: Potency [1] | Potency [2] | Potency [3] | Potency [4] | Potency [5] | outcome [6] | outcome [7] | Potency [8] | outcome [9] | outcome [17] | outcome [18] | outcome [11] | outcome [12] | outcome [13] | Potency [14] | outcome [15] | outcome [16]

CC(C)[C@H]1CC[C@H](C)C[C@@H]1O
inactive: Potency [1] | Potency [2] | Potency [3] | Potency [4] | Potency [5] | outcome [6] | outcome [7] | Potency [8] | outcome [18] | outcome [11] | outcome [13] | Potency [19] | Potency [20] | outcome [15] | outcome [16]

COC(=O)c1cc(Cl)cc(Cl)c1
inactive: Potency [1] | Potency [2] | Potency [3] | Potency [4] | Potency [5] | outcome [6] | outcome [7] | Potency [8] | outcome [9] | outcome [18] | outcome [11] | outcome [12] | outcome [13] | Potency [14] | Potency [20] | outcome [15] | outcome [16]

CC(C)NC(=O)c1ccc(C=O)cc1
inactive: Potency [1] | Potency [2] | Potency [3] | Potency [4] | Potency [5] | outcome [6] | outcome [7] | Potency [8] | outcome [9] | Potency [10] | outcome [18] | outcome [11] | outcome [12] | outcome [13] | Potency [14] | Potency [19] | outcome [15]

O=C(O)CNC(=O)CNC(=O)CNC(=O)CSC(=O)c1ccccc1
inactive: Potency [1] | Potency [2] | Potency [3] | Potency [4] | Potency [5] | outcome [6] | outcome [7] | outcome [9] | PLD induction [17] 1.13% [at 7.66 µM] | Potency [10] | outcome [18] | outcome [11] | outcome [13] | Potency [14] | Potency [19] | Potency [20] | outcome [15]

N#CCC(=O)NN
inactive: Potency [1] | Potency [2] | Potency [3] | Potency [4] | Potency [5] | outcome [6] | outcome [7] | outcome [9] | outcome [17] | Potency [10] | outcome [18] | outcome [11] | outcome [12] | outcome [13] | Potency [14] | outcome [15] | outcome [16]

OC1(c2ccc(Cl)cc2)CCNCC1
inactive: Potency [1] | Potency [2] | Potency [3] | Potency [4] | Potency [5] | outcome [6] | outcome [7] | outcome [9] | Potency [10] | outcome [18] | outcome [11] | outcome [12] | outcome [13] | Potency [14] | Potency [20] | outcome [15]

O=C(CCCCC(=O)Nc1c(I)cc(I)c(C(=O)O)c1I)Nc1c(I)cc(I)c(C(=O)O)c1I
inactive: Potency [1] | Potency [2] | Potency [3] | Potency [4] | Potency [5] | outcome [6] | outcome [7] | outcome [9] | outcome [17] | Potency [10] | outcome [18] | outcome [11] | outcome [13] | Potency [14] | outcome [15]

NC(=O)[C@@H]1CSSCCC(=O)N[C@@H](CCCCN=C(N)N)C(=O)NCC(=O)N[C@@H](CC(=O)O)C(=O)N[C@@H](Cc2c[nH]c3ccccc23)C(=O)N2CCC[C@H]2C(=O)N1 ([Mpa][hArg]GDWPC-NH2; disulfide 1-7)
inactive: Potency [1] | Potency [2] | Potency [3] | Potency [4] | Potency [5] | outcome [6] | outcome [7] | outcome [9] | outcome [17] | Potency [10] | outcome [18] | outcome [11] | outcome [12] | outcome [13] | Potency [14] | outcome [15] | outcome [16]

CC1=C(C(=O)O)N2C(=O)[C@@H](NC(=O)[C@H](N)c3ccccc3)[C@H]2SC1
inactive: Potency [1] | Potency [2] | Potency [3] | Potency [4] | Potency [5] | outcome [6] | outcome [7] | outcome [9] | outcome [17] | Potency [10] | outcome [11] | outcome [12] | outcome [13] | Potency [14] | Potency [20] | outcome [15]
